Results taken from PubChem BioAssay (EPA / NIEHS).
Some compounds were tested as several samples or in several runs, with calls that do not always agree. Calls of active or inactive are those of the source. How the source made its calls: active means hit-call score of the fitted dose curve at least 0.9, where 1 is the maximum; inactive means score below 0.9.

Assays:
[1] = read-out: Transforming growth factor beta 1 (TGFb1), TGFB1 (gene 7040); test: BSK_KF3CT_TGFb1: BioMAP Diversity Plus: KF3CT Assay for Transforming growth factor beta 1 (TGFb1) Biomarker Activity (AID 2283072); details: primary human keratinocytes with fibroblasts; actives raise or lower the signal
Outline: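 Signal changes in either direction, relative to DMSO, define activity here. TGF-b1 is read by ELISA from a human keratinocyte-fibroblast co-culture 24 h post-dose.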

[2] = read-out: C-C motif chemokine 2 (Homo sapiens) (UniProt P13500); test: BSK_KF3CT_MCP1: BioMAP Diversity Plus: KF3CT Assay for Monocyte Chemoattractant Protein 1 (MCP1/CCL2) Biomarker Activity (AID 2283073); details: primary human keratinocytes with fibroblasts; actives raise or lower the signal
Outline: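 ELISA readout of MCP-1 after 24 h chemical dosing of a human skin primary co-culture of keratinocytes and foreskin fibroblasts. Activity was fitted in both directions against DMSO.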

[3] = read-out: Matrix Metallopeptidase 9 (MMP9), MMP9 (gene 4318); test: BSK_KF3CT_MMP9: BioMAP Diversity Plus: KF3CT Assay for Matrix Metallopeptidase 9 (MMP9) Biomarker Activity (AID 2283074); details: primary human keratinocytes with fibroblasts; actives raise or lower the signal;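 on AC50: MMP9 protein level quantified by ELISA in the co-culture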
Outline: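 Keratinocyte plus foreskin fibroblast human primary skin co-culture was dosed with chemical and MMP-9 was quantified by ELISA 24 h later. Bidirectional curve fitting used DMSO as negative control and activity baseline.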

[4] = read-out: urokinase plasminogen activator (uPA), PLAU (gene 5328); test: BSK_KF3CT_uPA: BioMAP Diversity Plus: KF3CT Assay for urokinase plasminogen activator (uPA) Biomarker Activity (AID 2283075); details: primary human keratinocytes with fibroblasts; actives raise or lower the signal
Outline: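 Human keratinocyte plus foreskin fibroblast primary co-culture exposed to chemical for 24 h. uPA levels were quantified by ELISA, and activity was fitted bidirectionally against a DMSO negative-control baseline.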

CD40, CD40 (gene 958) = test: BSK_LPS_CD40: BioMAP Diversity Plus: LPS Assay for CD40 Biomarker Activity (AID 2283076); details: primary human HUVEC with PBMC; actives raise or lower the signal
Outline: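 Cells were dosed, incubated 24 h, then assayed for CD40 by ELISA. Gain or loss of signal was analysed relative to DMSO controls. The culture paired human umbilical vein endothelium with peripheral blood mononuclear cells.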

[5] = read-out: E-selectin (Homo sapiens) (UniProt P16581); test: BSK_LPS_Eselectin: BioMAP Diversity Plus: LPS Assay for Eselectin Biomarker Activity (AID 2283077); details: primary human HUVEC with PBMC; actives raise or lower the signal
Outline: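 Primary human vascular co-culture (endothelium plus PBMC) was dosed with chemical, then E-selectin quantified by ELISA at 24 h. Endpoint values derive from bidirectional curve fitting relative to DMSO.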

[6] = read-out: Interleukin-8 (IL8), CXCL8 (gene 3576); test: BSK_LPS_IL8: BioMAP Diversity Plus: LPS Assay for Interleukin-8 (IL8) Biomarker Activity (AID 2283078); details: primary human HUVEC with PBMC; actives raise or lower the signal
Outline: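 Readout is IL-8 by ELISA, taken 24 h after compounds were added to LPS-stimulated endothelial/PBMC co-cultures. Both increases and decreases relative to DMSO control were scored through bidirectional fitting.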

[7] = BSK_LPS_SRB: Viability Assessment in the BioMAP Diversity Plus: LPS Assay (AID 2283079); details: primary human HUVEC with PBMC;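 further: total protein by sulforhodamine B absorbance as a cytotoxicity measure; measured one day after compound addition; fitted in both directions against DMSO so loss or gain of signal counts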
Outline: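 Readout is SRB absorbance at 560 nm (0.1% stain, TCA-fixed parallel cultures) as a total-protein cytotoxicity measure. Cells: primary human umbilical vein endothelium plus peripheral blood mononuclear cells, 24 h after chemical exposure; DMSO served as baseline.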

[8] = read-out: Monocyte Chemoattractant Protein-1 (MCP1), CCL2 (gene 6347); test: BSK_LPS_MCP1: BioMAP Diversity Plus: LPS Assay for Monocyte Chemoattractant Protein-1 (MCP1) Biomarker Activity (AID 2283081); details: primary human HUVEC with PBMC; actives raise or lower the signal;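 on AC50: secreted MCP-1 protein quantified by ELISA in culture supernatant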
Outline: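 Human endothelial–PBMC co-cultures were dosed with chemical, then LPS-driven MCP-1 levels were quantified by ELISA at 24 h. Activity in either direction was fitted versus DMSO negative control.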

[9] = read-out: Interleukin-1 alpha (IL1a), IL1A (gene 3552); test: BSK_LPS_IL1a: BioMAP Diversity Plus: LPS Assay for Interleukin-1 alpha (IL1a) Biomarker Activity (AID 2283080); details: primary human HUVEC with PBMC; actives raise or lower the signal
Outline: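 ELISA read-out of IL-1 alpha from a human primary vascular co-culture (endothelium plus PBMC) under LPS, sampled 24 hours post-dosing. Activity was fitted in both directions relative to DMSO controls.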

Measured: AC50

Chain of E-selectin (Homo sapiens) (P16581 whole entry, looked up): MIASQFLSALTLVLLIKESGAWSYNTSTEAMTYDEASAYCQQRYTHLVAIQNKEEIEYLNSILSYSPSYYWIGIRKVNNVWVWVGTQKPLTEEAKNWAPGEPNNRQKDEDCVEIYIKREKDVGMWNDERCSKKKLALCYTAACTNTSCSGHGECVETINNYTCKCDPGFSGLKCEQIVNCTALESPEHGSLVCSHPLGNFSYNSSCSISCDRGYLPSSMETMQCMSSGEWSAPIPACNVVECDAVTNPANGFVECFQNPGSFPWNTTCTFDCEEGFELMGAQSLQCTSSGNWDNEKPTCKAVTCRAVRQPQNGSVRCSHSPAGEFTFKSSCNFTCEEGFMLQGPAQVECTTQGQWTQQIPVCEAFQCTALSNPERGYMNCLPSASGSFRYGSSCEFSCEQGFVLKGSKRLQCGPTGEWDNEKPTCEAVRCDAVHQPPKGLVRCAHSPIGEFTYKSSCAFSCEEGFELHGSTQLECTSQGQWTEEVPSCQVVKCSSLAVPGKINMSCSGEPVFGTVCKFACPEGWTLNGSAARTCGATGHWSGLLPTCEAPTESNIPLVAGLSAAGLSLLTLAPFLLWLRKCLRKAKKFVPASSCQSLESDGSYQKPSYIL

CCCCC/C=C/C=C/C=O
active: [1] 9.27 µM | [2] 32.5 µM | [3] 26.8 µM | [4] 31.4 µM | CD40, CD40 (gene 958) 20 µM | [5] 34.1 µM | [6] 32.6 µM | [7] 29.7 µM | [8] 33.5 µM

Cc1ccc(O)c(C(C)(C)C)c1
active: [1] 20 µM | [2] 36.6 µM | [3] 30.9 µM | [4] 36.6 µM | CD40, CD40 (gene 958) 30.4 µM | [5] 30.4 µM | [6] 29.6 µM | [7] 31 µM | [8] 33 µM

CCn1c2ccccc2c2cc(N)ccc21
active: CD40, CD40 (gene 958) 5.63 µM | [8] 1.24 µM
not listed: [9]
inactive: all other assays above

Cc1ccc(Nc2ccc(O)c3c2C(=O)c2ccccc2C3=O)cc1
inactive: all assays above

C=C[Si](OCC)(OCC)OCC
not listed: [9]
inactive: all other assays above

CC(=O)O[C@]1(C(C)=O)CC[C@H]2[C@@H]3C[C@H](C)C4=CC(=O)CC[C@]4(C)[C@H]3CC[C@@]21C
inactive: all assays above

CNC[C@H](O)c1cccc(O)c1
active: [2] 0.0741 µM
not listed: [9]
inactive: all other assays above

O=[N+]([O-])c1cc(C(F)(F)F)ccc1Cl
not listed: [9]
inactive: all other assays above

c1ccc2c(c1)c1cccc3ccc4cccc2c4c31
active: [1] 0.0518 µM | [4] 0.0439 µM
not listed: [9]
inactive: all other assays above

C=C(C)C(=O)O[C@H]1C[C@@H]2CC[C@@]1(C)C2(C)C
inactive: [1]
active: [2] 12.8 µM | [3] 20 µM | [4] 13.8 µM | CD40, CD40 (gene 958) 27.8 µM | [5] 29.6 µM | [6] 31.2 µM | [7] 30.4 µM | [8] 31.1 µM

CCCCCCCCCC=O
not listed: [9]
inactive: all other assays above

CC(=O)Nc1ccccc1O
not listed: [9]
inactive: all other assays above

C#C[C@]1(O)CC[C@H]2[C@@H]3CCC4=Cc5oncc5C[C@]4(C)[C@H]3CC[C@@]21C
active: [3] 3.97 µM | [7] 6.65 µM
not listed: [9]
inactive: all other assays above

O=C1CCCCCCCCCCCCCCO1
active: [1] 20 µM | [2] 12.5 µM
not listed: [9]
inactive: all other assays above

O=C(O)c1ccc([N+](=O)[O-])cc1
inactive: all assays above

CC(C)(COC(=O)c1ccccc1)COC(=O)c1ccccc1
active: CD40, CD40 (gene 958) 32 µM | [7] 31.3 µM
inactive: all other assays above

O=P(c1ccccc1)(c1ccccc1)c1ccccc1
inactive: all assays above

BrC1CCC(Br)C(Br)CCC(Br)C(Br)CCC1Br (configuration not stated)
active: [3] 4.72 µM | [4] 4.69 µM | CD40, CD40 (gene 958) 4.57 µM | [7] 4.63 µM
not listed: [9]
inactive: all other assays above

COC(=O)c1ccc(C)cc1
not listed: [9]
inactive: all other assays above

Cc1ccc2n[nH]nc2c1
not listed: [9]
inactive: all other assays above

c1ccc2sc(SN(C3CCCCC3)C3CCCCC3)nc2c1
active: [3] 0.888 µM
not listed: [9]
inactive: all other assays above

CC(C)c1ccc(C(C)C)cc1
active: [5] 32.1 µM
inactive: all other assays above

O=C(O)C[C@H](O)C[C@H](O)/C=C/c1c(C2CC2)nc2ccccc2c1-c1ccc(F)cc1
active: [5] 0.0822 µM | [6] 0.992 µM | [7] 0.256 µM
not listed: [9]
inactive: all other assays above

CC1CCC(C(C)CS)CC1S (configuration not stated)
inactive: [6]
active: [1] 7.37 µM | [2] 20 µM | [3] 24 µM | [4] 33.7 µM | CD40, CD40 (gene 958) 20 µM | [5] 34.6 µM | [7] 29.4 µM | [9] 36.3 µM | [8] 33.5 µM

CCCCCCCCC=O
not listed: [9]
inactive: all other assays above

C=CCOC(=O)CCC1CCCCC1
not listed: [1] | [9]
inactive: all other assays above

O=C1OC2(c3cc(Br)c(O)c(Br)c3Oc3c2cc(Br)c(O)c3Br)c2c(Cl)c(Cl)c(Cl)c(Cl)c21
active: [1] 0.979 µM | [3] 3.53 µM | [4] 3.89 µM | CD40, CD40 (gene 958) 4.27 µM | [5] 5.71 µM | [6] 13.2 µM | [7] 3.6 µM | [8] 4.59 µM

CCCCC(CC)COCCC#N (configuration not stated)
active: [8] 0.016 µM
not listed: [9]
inactive: all other assays above

O=C(O)c1cn(-c2ccc(F)cc2)c2cc(N3CCNCC3)c(F)cc2c1=O
not listed: [9]
inactive: all other assays above

CCCCCCCCCCCCCCCCCC(=O)OCC(CC)CCCC (configuration not stated)
not listed: [9]
inactive: all other assays above

CC1COc2ccccc2N1C(=O)C(Cl)Cl (configuration not stated)
inactive: [1] | [2] | [6]
active: [3] 13.7 µM | [4] 0.0271 µM | CD40, CD40 (gene 958) 10.9 µM | [5] 20 µM | [7] 7.42 µM | [8] 5.75 µM

Cc1cc(C2(c3cc(C)c(O)cc3C)OS(=O)(=O)c3ccccc32)c(C)cc1O
not listed: [1] | [9]
inactive: all other assays above

CC(C)Oc1ccccc1O
not listed: [9]
inactive: all other assays above

OC1OC[C@@H](O)[C@H](O)[C@H]1O (some centres not stated)
not listed: [1] | [9]
inactive: all other assays above

O=C(O)c1cn(C2CC2)c2cc(N3CCNCC3)c(F)cc2c1=O
not listed: [9]
inactive: all other assays above

OC[C@H]1O[C@H](O[C@]2(CCl)O[C@H](CCl)[C@@H](O)[C@@H]2O)[C@H](O)[C@@H](O)[C@H]1Cl
not listed: [1] | [9]
inactive: all other assays above

CC(=O)OCCC(C)CC(C)(C)C (configuration not stated)
not listed: [1]
inactive: all other assays above

CC(=O)[C@H]1CC[C@H]2[C@@H]3CC=C4C[C@@H](O)CC[C@]4(C)[C@H]3CC[C@]12C
not listed: [1] | [9]
inactive: all other assays above

Nc1cc([N+](=O)[O-])ccc1Cl
not listed: [9]
inactive: all other assays above

NCCNCCN
not listed: [1] | [9]
inactive: all other assays above

CCC(=O)OCc1ccccc1
not listed: [1] | [9]
inactive: all other assays above

N#Cc1ccc(CC(=NNC(=O)Nc2ccc(OC(F)(F)F)cc2)c2cccc(C(F)(F)F)c2)cc1
active: [1] 0.463 µM
not listed: [9]
inactive: all other assays above

Nc1cc([N+](=O)[O-])ccc1O
not listed: [1] | [9]
inactive: all other assays above

O=C=NC1CCC(CC2CCC(N=C=O)CC2)CC1 (configuration not stated)
active: [4] 0.016 µM
not listed: [9]
inactive: all other assays above

COc1cc(C=O)ccc1OC(=O)C(C)C
not listed: [1]
inactive: all other assays above

CCc1c(C)cc(N)c(CC)c1N
not listed: [9]
inactive: all other assays above

CC(=O)/C=C/C1=C(C)CCCC1(C)C
not listed: [9]
inactive: all other assays above

CC[Si](OC(C)=O)(OC(C)=O)OC(C)=O
active: CD40, CD40 (gene 958) 0.626 µM
inactive: [2] | [3] | [4] | CD40, CD40 (gene 958) | [5] | [6] | [7] | [8]

CCCCC(CC)COC(=O)/C=C\C(=O)OCC(CC)CCCC (configuration not stated)
not listed: [9]
inactive: all other assays above

CN(CCOc1ccc(CC2SC(=O)NC2=O)cc1)c1ccccn1 (configuration not stated)
active: [1] 0.016 µM | [3] 3.97 µM | [4] 0.016 µM | CD40, CD40 (gene 958) 13 µM
not listed: [9]
inactive: all other assays above

C[C@H]1C[C@@H]2[C@H]([C@@H](O)C[C@@]3(C)[C@H]2CC[C@]3(O)C(=O)CO)[C@@]2(C)C=CC(=O)C=C12
not listed: [1]
inactive: all other assays above
